RORgamma inh – qHTS for inhibitors of ROR gamma transcriptional activity. Nuclear receptor ROR-gamma (Mus musculus), P51450. Potency, µM (highest dose often 53.6 µM), without a hit: top-dose activity change, negative = inhibition, most hits filed as inhibitors. actives 5.4% (n = 310,000). Drosophila S2 Gal4-RORgamma UAS-luciferase reporter, 20 h; also: % is scaled to controls: 0 for no effect and ±100 for the full control effect; nearly all actives have a fitted effect of over 60% in size
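Luminescence from a UAS-regulated Photinus luciferase reporter in stably transfected Drosophila Schneider cells is measured; decreased signal marks ROR gamma inhibition. Fusion expression is induced by 700 uM copper sulfate for 20 hr.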
PINK1 expr mod – A Quantitative High throughput Screen to Identify Chemical Modulators of PINK1 Expression; PINK1 immunofluorescence, high-content cytometry, 24 h; Potency, µM (series often up to 76.6 µM), inactives show at the top dose activation (PINK1 increase), usual class: activators; actives 0.2% (n = 410,000); AID 624263, 2012; active = well fitted activation curve with a large enough effect; inconclusive = small, poorly fitted or top-dose-only effect; cell line not stated here; also: % of control where 0% means no effect; nearly all actives have a fitted effect of over 65% in size
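Measures PINK1 amount and localization on or inside mitochondria by immunofluorescence. Stable cells get compounds at 5 concentrations for 24 hours before fixation and staining; CCCP controls included.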
Gal4-VP16 FLuc – VP16 counterscreen qHTS for inhibitors of ROR gamma transcriptional activity. Drosophila S2 Gal4-VP16 UAS-luciferase, luminescence, 20 h. Potency, µM (doses to about 53.6 µM), inactives show at the highest dose activity, negative = inhibition, usual class: inhibitors. actives 3.5% (n = 310,000);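 also: Gal4-VP16 expression switched on by copper sulfate through the metallothionein promoter; % is scaled to controls: 0 for no effect and ±100 for the full control effect; nearly all actives have a fitted effect of over 50% in size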
Epigenetic derep – Quantitative High-Throughput Screen for Regulators of Epigenetic Control | actives 0.2% (n = 280,000) | murine LDR cells, GFP reporter derepression, 30 h | Potency, µM (highest dose often 53.9 µM), for inactives: at the highest dose GFP activation, hits mostly activators; also: % of control where 0% means no effect; nearly all actives have a fitted effect of over 60% in size
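Readout is the number of GFP-expressing murine LDR cells, counted by cytometry following washing. Cells were treated with compound for 30 h at 37 C; the stably integrated CMV-GFP locus is normally silent.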
Sfp inh – qHTS Assay for Inhibitors of Bacillus subtilis Sfp phosphopantetheinyl transferase (PPTase); Biochemical Sfp PPTase activity, qHTS; 4'-phosphopantetheinyl transferase ffp (Bacillus subtilis), Q9F4F7; Potency, µM, for the others: largest response in the series, negative = inhibition, hits mostly inhibitors; actives 3.5% (n = 310,000);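 also: the enzyme is Sfp with the accession as filed and its product quenches rhodamine fluorescence; 0% = enzyme reaction without inhibitor and -100% = no enzyme wells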
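Compounds were incubated with enzyme (final 15 nM) for 15 min at room temperature before substrate addition started the reaction. Fluorescence at 525 nm excitation, 598 nm emission was recorded immediately and after 30 minutes.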
ClpP mod – qHTS Assay for Activators of ClpP; AID 651965, 2013; ATP-dependent Clp protease proteolytic subunit (Bacillus subtilis (strain 168)), P80244; actives 1.9% (n = 340,000); purified B. subtilis ClpP, FRET peptide cleavage, 20 min; Potency, µM (highest dose often 57.5 µM), inactives show at the top dose activity change, negative = active; active = well fitted falling curve with a large enough effect; inconclusive = small, poorly fitted or top-dose-only effect; inactive = no such curve, though single readings can be large or run the other way; also: the source files actives as falling curves though it sought activators and does not explain the sign; nearly all actives have a fitted effect of over 65% in size
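FRET quenching reversal measured ClpP activation: 10 microg/mL B. subtilis ClpP at pH 8 with the FRET-FV decapeptide, read at 430 nm after 320 nm excitation. The 20-min minus 0-min signal was scaled between DMSO/no-enzyme wells and ADEP (5.8 microM final).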
* hit, by the source's call; ? = inconclusive; · = no result given; [ ] = another dose, or the depositor's remark. Shown are actives, neighbours in structure and some others; about 8.1% of the full set was active somewhere. Unless noted, calls follow the shape of the dose curve; as a rule, active = well fitted curve in the direction sought with a large enough effect; inconclusive = small, poorly fitted or top-dose-only effect, or another doubt; inactive = no such curve, though single readings can be large; an effect the other way counts as inactive or inconclusive. Potency is read from the fitted curve at half-maximal effect.

SMILES | RORgamma inh | PINK1 expr mod | Gal4-VP16 FLuc | Epigenetic derep | Sfp inh | ClpP mod
O=C(NC(=S)Nc1ccc(Oc2ccccc2)cc1)c1ccc(Cl)cc1 | 8.9µM* | 1%[38.3 µM] | ? | -1% | -1% | -3%
CCOC(=O)c1ccc(NC(=O)CSc2nc3ccccc3c(=O)n2CCNC(C)=O)cc1 | · | 2% | · | 10% | · | 0%
COc1ccc(NC(=O)CCNS(=O)(=O)c2cccc3nsnc23)cc1Cl | · | -1% | · | 0% | · | 0%
O=C(Nc1cccc(OCc2cc(=O)n3ccccc3n2)c1)c1ccccc1Br | · | -4% | · | -1% | · | 4%
Cc1cc(N/N=C/c2c[nH]c3ccccc23)c2ccccc2n1 | 0% | 1% | -10% | 3% | -2% | ·
CCCc1nnc(NC(=O)Cc2coc3cc(C)cc(C)c23)s1 | · | -2% | · | 1% | · | -1%
C=C1C(=O)C=C2CN(C(=O)c3ccccc3)[C@@](Cc3ccc(F)cc3)(C(=O)OC)[C@@H]12 | 3.2µM* | 7% | 1.4µM* | 12% | 10µM* | 0%
COc1ccccc1/C=C/c1cnccn1 | · | 1% | · | · | · | -14%
CC(=O)c1cccc(Nc2c3c(nc4nc(-c5cccs5)nn24)CCCC3)c1 | · | 2% | · | -2% | · | 0%
CC(CCc1ccccc1)NC(=O)COC(=O)c1cccc2ccccc12 (stereo not drawn) | 5% | 1% | -1% | 1% | 7% | 25µM*
COc1cccc(-c2cc3c(-n4cccc4)ncnc3o2)c1 | 41% | -2% | 4% | -1% | 22µM* | 14µM*
CC(C)c1nc(=S)c2ccccc2[nH]1 | 5.6µM* | -1% | 10µM* | 1% | -15% | 0%
Cc1ccc(/C=N/Nc2ccnc3cc(Cl)ccc23)c(C)c1 | ? | -2% | 8.9µM* | 2% | 45µM* | -17%
CC(C)Oc1cccc(C(=O)NC(=S)Nc2cccc(C(F)(F)F)c2)c1 | 6.3µM* | ? | ? | -1% | -14% | 3%
CN1CCc2c1nc1ccccc1c2NC(=O)CN1CCCC1 | -21% | 2% | -12% | · | -21% | ·
Cc1cc(-c2csc(N)n2)c(C)n1Cc1ccco1 | -7% | -2% | -2% | -2% | 50µM* | -3%
O=Nc1c(O)[nH]c2c(Cl)c(Cl)ccc12 | -30% | · | 0% | · | -17% | ·
O=C1c2ccccc2-c2onc3ccc(N4CCCC4)c1c23 | ? | -2% | -9% | ? | 40µM* | -2%
COc1cc(C(=O)Nc2sc3c(c2C#N)CCCC3)c(Br)c(OC)c1OC | · | 2% | · | -2% | · | -6%
CN(C)c1ccnc(-n2cccc2/C=N/OCc2ccccc2)c1C#N | 27% | 1% | 26% | 0% | 0% | 14µM*
CCOC(=O)C1=C(C)OC(N)=C(C#N)C1c1cc2cc(C)ccc2nc1N1CCCCC1 (stereo not drawn) | ? | -2% | -5% | 0% | -3% | 28µM*
CC(C)(C)NC(=O)c1ccc2c(c1)CCO2 | 13% | 1% | -8% | 1% | 22% | 1%
Cc1cccn2c(/C=N/OCc3cccc(F)c3)c(-c3ccc(Cl)cc3)nc12 | 2.2µM* | 11% | -6% | 4% | -23% | 22µM*
COc1ccc2c(c1)C(=O)N1[C@H]3c4cc(Cl)ccc4OC[C@@H]3[C@H](c3ccccc3)[C@]1(C)C(=O)N2 | · | 3% | · | · | · | 18µM*
Cc1ccccc1Nc1nc(-c2sc(NC(=O)c3ccccc3)nc2C)cs1 | ? | · | ? | -2% | 25µM* | ·
SMILES | RORgamma inh | PINK1 expr mod | Gal4-VP16 FLuc | Epigenetic derep | Sfp inh | ClpP mod
CCOc1ccc2oc(=O)cc(CN3CCN(c4ccc(Cl)cc4)CC3)c2c1 | · | 1% | · | 15% | · | 1%
Cc1cccc(CNC(=O)C2CCN(S(=O)(=O)c3cccc4nonc34)CC2)c1 | · | 7% | · | -1% | · | 1%
CCOc1cc(C(=O)Nc2ccc(-c3cn4cccnc4n3)cc2)cc(OCC)c1OCC | · | 1% | · | ? | · | 16µM*
Cc1cc(Cl)ccc1NC(=S)NCC(C)C | 4.5µM* | 2% | 7.1µM* | -1% | 10% | -2%
CN1CC2=Cc3ccccc3OC23Oc2ccccc2C=C3C1 | -42% | 8% | 6% | ? | 2% | 3.5µM*
COc1ccc(OC2C(O)COC2/C=C/C#Cc2ccccc2)cc1 (stereo not drawn) | 4%[10 µM] | · | 21%[10 µM] | 0%[10.1 µM] | 0% | ·
COC(=O)c1cc2sccc2n1CC(=O)N1CCCc2ccccc21 | 43% | 3%[38.3 µM] | -5% | 3% | -11% | -3%
Cc1cc2[nH]c(=O)c(=O)[nH]c2cc1S(=O)(=O)Nc1cccc(C(F)(F)F)c1 | · | 1% | · | -1% | · | ?
COc1cc(CN2CCc3nnc(C(NS(C)(=O)=O)C(C)C)n3CC2)ccc1F (stereo not drawn) | · | 0% | · | · | · | ·
CCCN1C(=O)/C(=C/c2ccc(OCC(=O)OCC)cc2)NC1=S | ? | 7% | -23% | 3% | 12% | -1%
COc1ccc(C2=NN(C3=NN=C(N)Cc4ncnn43)C(O)(C(F)(F)F)C2)cc1 (stereo not drawn) | 8.9µM* | 0% | 11µM* | -4% | -2% | 4%
COc1ccc(-c2cc(C(=O)Nc3ccc(Cl)cc3Cl)c3ccccc3n2)cc1OC | 22% | 11% | -5% | 0% | 35µM* | 20%
O=C(N/N=C\C=C\c1ccc2c(c1)OCO2)c1cccnc1 | 5.6µM* | 1% | 11µM* | 0% | -4% | -6%
CC1CCCN(S(=O)(=O)c2cc(C(=O)NCc3ccccc3Cl)n(C)c2)C1 (stereo not drawn) | · | 0% | · | 0% | · | -1%
Cc1cc(C)cc(N2C(=O)CSC23C(=O)N(CC(=O)Nc2ccc(F)cc2F)c2ccccc23)c1 (stereo not drawn) | · | -5% | · | 1% | · | 0%
NC(=O)c1c(NC(=O)c2ccncc2)sc2c1CCCC2 | 40% | 0% | 1% | -2% | 9% | -1%
Cc1nn(-c2ccccc2)c(C)c1/C=N\N1CCN(c2ccc(Cl)cc2)CC1 | 30% | 11% | 4% | 1% | 25µM* | -1%
Cc1ccccc1NC(=O)CSc1[nH]c(=O)cc(C)c1C#N | ? | 2% | -7% | 0% | 22µM* | -2%
COc1ccccc1N=C1SCC(=O)N1c1ccccc1OC | 33% | -1% | -3% | 0% | 4.5µM* | 1%
O=c1c2ccccc2sn1-c1ccc(S(=O)(=O)N2CCOCC2)cc1 | · | 0% | · | · | · | 0%
N#Cc1c(NC(=O)c2ccc(Cn3cc(Br)cn3)o2)sc2c1CCCCC2 | ? | 0% | -5% | -3% | ? | -14%
COc1ccc(C(=O)N/C(=C\c2cc(OC)c(OC)cc2[N+](=O)[O-])C(=O)NCCO)cc1 | 0% | -1% | -1% | -2% | 71µM* | ·

High-throughput results as filed in PubChem BioAssay.
